# High-throughput results as filed in PubChem BioAssay.
# Shown are actives, neighbours in structure and some others; about 6.8% of the full set was active somewhere.
# C diff growth = C. difficile growth inhibition; Clostridium difficile clinical isolate growth, OD600, 24 h; hits give low values; growth activity, negative = inhibition, % at 16 µg/mL (by protocol); actives 0.25% (n = 86,000); AID 1259249;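 active = mean growth activity at or below -80% and every replicate also at or below -80%; inconclusive = mean at or below -80% but some replicate above -80%; inactive = mean growth activity above -80%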;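 note: 0% = DMSO wells and -100% = levofloxacin 16 µg/mL wells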
# Pf Dd2 inh = blocks growth of Plasmodium falciparum Dd2 parasites; actives 2.3% (n = 94,000); activity change, % at 10 µM; P. falciparum Dd2 growth, SYBR Green, 72 h; hits give low values; in the data active = activity change below about -80%; inconclusive = no clear call, values can overlap the other calls
# T cruzi growth-1 = inhibitors of T. cruzi proliferation | T. cruzi beta-gal in NIH3T3, GalScreen luminescence, 90 h | inhibition, % at 8.34 µM | actives 5.9% (n = 77,000);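 active = mean inhibition above about 93%, with at least 55% of replicates each passing it, limit read from the data, passing the limit was not always enough; inconclusive = only one of those two conditions holds; inactive = neither condition holds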
# T cruzi growth-2 = blocks T. cruzi growth in NIH3T3 host cells; shares compounds with T cruzi growth-1; T. cruzi beta-gal in NIH3T3, GalScreen luminescence, 90 h; inhibition, % at 8.35 µM; actives 72% (n = 5,600);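 active = mean replicate inhibition above about 95% and at least 55% of replicates individually reaching it, limit read from the data; inconclusive = only one of the two criteria is met; inactive = neither criterion is met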
# T cruzi growth-3 = blocks T. cruzi growth in NIH3T3 host cells. shares compounds with T cruzi growth-1. T. cruzi beta-gal in NIH3T3, GalScreen luminescence, 90 h. inhibition, % at 2.09 µM. actives 21% (n = 5,600);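 active = mean inhibition above about 95%, with at least 55% of replicates also reaching it, limit read from the data; inconclusive = meets just one of the two conditions; inactive = meets neither condition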;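 note: plate controls were neutral control median for no effect and positive control median for full effect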
# 3T3 cytotox = cytotoxicity in mouse NIH/3T3 fibroblasts; shares compounds with T cruzi growth-1; NIH/3T3 viability, CellTiter-Glo ATP luminescence, 90 h; actives 14% (n = 5,600); cytotoxicity (signal decrease), % at 8.35 µM;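 active = mean signal decrease across replicates above about 35% based on untreated-well scatter, with enough replicates individually passing, limit read from the data; inconclusive = no rule stated though some were filed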;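 note: 0% = median of neutral control wells and 100% = median of positive control wells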
# 3T3 cytotox 2 = NIH/3T3 (mouse) viability loss; inhibition, % at 24.9 µM; NIH/3T3 viability, CellTiter-Glo ATP luminescence, 90 h; shares compounds with T cruzi growth-1; actives 56% (n = 5,600);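 active = mean loss of cell viability signal at or above a set limit, and enough replicates individually reaching it; inconclusive = meets only the mean limit or only the replicate share; inactive = meets neither condition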;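 note: 0% = median of neutral control wells and 100% = median of positive control wells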
# Active calls of the source: *; ? = inconclusive; · = no result given.
SMILES,C diff growth,Pf Dd2 inh,T cruzi growth-1,T cruzi growth-2,T cruzi growth-3,3T3 cytotox,3T3 cytotox 2
C[C@@H]1CN([C@@H](C)CO)C(=O)c2cc(NC(=O)NC3CCCCC3)ccc2O[C@@H](C)CCCCO[C@@H]1CN(C)CC1CCCCC1,·,-62,75,·,·,·,·
CC(C)C#Cc1ccc2c(c1)O[C@@H](CN(C)C(=O)C1CCC1)[C@H](C)CN([C@H](C)CO)S2(=O)=O,·,-49,76,·,·,·,·
O=C(C[C@H]1C[C@@H]2c3cc(NC(=O)c4cccnc4)ccc3O[C@@H]2[C@@H](CO)O1)NCCc1ccccc1,0,-31,129*,0,-2,-30,-10
COCC(=O)N1C[C@@H]2[C@H](c3ccccc31)[C@@H](CO)N2C(=O)C1CCOCC1,9,5,2,·,·,·,·
CN1C(=O)c2cc(NC(=O)C3CCOCC3)ccc2OC[C@H]2O[C@@H](CC(=O)NC3CCCC3)CC[C@H]21,10,16,35,·,·,·,·
O=C(C[C@@H]1C=C[C@@H](NC(=O)Nc2ccc(C(F)(F)F)cc2)[C@@H](CO)O1)NCCN1CCCC1,0,-50,9,·,·,·,·
C[C@@H]1CN([C@@H](C)CO)C(=O)c2cc(C#Cc3ccccc3F)cnc2O[C@@H]1CN(C)C(=O)Cc1cccnc1,-2,-18,·,·,·,·,·
CO[C@H](CN(C)C(=O)Nc1ccc(Cl)cc1)[C@H](C)CN(Cc1ccccc1Cl)[C@H](C)CO,·,-51,109*,109*,63,?,60*
C[C@H](CO)N1C[C@H](C)[C@@H](CN(C)C)Oc2ccc(NS(=O)(=O)c3ccc(F)cc3)cc2C1=O,3,5,10,·,·,·,·
C[C@H]1CN([C@@H](C)CO)S(=O)(=O)c2ccc(/C=C/c3ccccc3)cc2O[C@H]1CN(C)C(=O)Nc1cccc(F)c1,20,-33,123*,106*,103*,39*,38*
O=C(Nc1ccc(F)cc1)N1CCCCN2[C@@H](CO)[C@H](c3ccc(C#Cc4ccccc4)cc3)[C@@H]2C1,5,?,123*,99*,111*,117*,105*
CC(C)NC(=O)N1[C@H](CO)[C@H](c2ccc(C#CC3CCCCC3)cc2)[C@@H]1C#N,-5,-32,107*,98*,116*,30,54*
COCC#Cc1ccc([C@H]2[C@H](CO)N3C(=O)CN(C(=O)C4CCC4)C[C@@H]23)cc1,-4,21,·,·,·,·,·
COc1ccc2c3c([nH]c2c1)[C@H](CO)N(CC1CC1)CC31CN(S(=O)(=O)c2cccc(F)c2)C1,-1,-70,·,·,·,·,·
C[C@H](CO)N1C[C@H](C)[C@@H](CN(C)Cc2cccnc2)OCc2ccccc2-c2c(n(C)c3ccccc23)C1=O,-2,-10,?,75,44,16,25
C[C@H]1CN([C@@H](C)CO)S(=O)(=O)c2ccc(C#CC3(O)CCCC3)cc2O[C@@H]1CN(C)C(=O)Cc1ccncc1,0,-40,·,·,·,·,·
CN1c2ccc(-c3cccc(C#N)c3)cc2[C@H]2[C@H](CCN2C(=O)NC2CCCCC2)[C@@H]1CO,0,-16,26,·,·,·,·
C[C@@H]1CN([C@H](C)CO)S(=O)(=O)c2ccc(-c3cccc(F)c3)cc2O[C@H]1CN(C)S(=O)(=O)c1ccccc1,1,-16,?,92,51,65*,41*
CO[C@@H]1CN(C)C(=O)c2cc(NS(C)(=O)=O)ccc2OC[C@H](C)N(CC2CCOCC2)C[C@H]1C,·,29,1,·,·,·,·
C[C@@H]1CCCCO[C@@H](CN(C)C(=O)NC2CCCCC2)[C@H](C)CN([C@@H](C)CO)C(=O)c2cc(NS(=O)(=O)c3ccc(Cl)cc3)ccc2O1,0,-7,93,·,·,·,·
CC(C)C#Cc1ccc2c(c1)O[C@H](CN(C)Cc1ccccc1)[C@@H](C)CN([C@@H](C)CO)S2(=O)=O,14,-70,106*,91,103*,-19,106*
Cc1ccc(-c2ccc3c(c2)O[C@@H](CN(C)C(=O)NC(C)C)[C@@H](C)CN([C@@H](C)CO)S3(=O)=O)cc1,1,-26,70,·,·,·,·
O=C(Nc1ccc(F)cc1)N[C@@H]1C=C[C@@H](CC(=O)N2CCOCC2)O[C@H]1CO,·,-6,28,·,·,·,·
Cc1noc(C)c1S(=O)(=O)N(C)C[C@H]1OCCCC[C@@H](C)Oc2ccc(NC(=O)Nc3ccc(C(F)(F)F)cc3)cc2C(=O)N([C@@H](C)CO)C[C@@H]1C,-1,-94*,99*,106*,116*,30,35*
COc1ccc2c3c([nH]c2c1)[C@@H](CO)N(C(C)=O)CC31CN(C(=O)c2cccc(F)c2)C1,·,18,·,·,·,·,·
SMILES,C diff growth,Pf Dd2 inh,T cruzi growth-1,T cruzi growth-2,T cruzi growth-3,3T3 cytotox,3T3 cytotox 2
CCCN1[C@@H]2c3ccc(C4=CCCCC4)c(=O)n3C[C@H]1[C@H](CO)[C@H]2C(=O)NCC,-4,7,31,·,·,·,·
O=C(Nc1cccc(F)c1)N1CCCCN2[C@H](C1)[C@H](c1ccc(-c3ccccc3F)cc1)[C@@H]2CO,36,16,110*,112*,94,11,33*
Cc1ccc(S(=O)(=O)N(C)C[C@@H]2OCCCC[C@H](C)Oc3ccc(N(C)C)cc3C(=O)N([C@H](C)CO)C[C@H]2C)cc1,0,?,88,·,·,·,·
O=C1CN(Cc2ccccc2)C[C@H]2[C@@H](c3ccc(-c4ccccc4F)cc3)[C@@H](CO)N12,1,7,·,·,·,·,·
COc1ccc(S(=O)(=O)N2CC[C@@H]3[C@H]2c2cc(-c4ccccc4F)ccc2N[C@@H]3CO)cc1,-7,-4,60,·,·,·,·
C[C@@H]1CN([C@@H](C)CO)C(=O)c2cccc(NS(=O)(=O)c3cccs3)c2O[C@H]1CN(C)C(=O)Nc1ccc2c(c1)OCO2,·,17,-44,·,·,·,·
C[C@H]1CN([C@@H](C)CO)S(=O)(=O)c2ccc(C#Cc3cccnc3)cc2O[C@H]1CN(C)C(=O)Nc1ccc2c(c1)OCO2,-1,?,102*,64,43,8,11
C[C@@H]1CCCCO[C@@H](CN(C)C(=O)Nc2ccccc2)[C@@H](C)CN([C@@H](C)CO)C(=O)c2cc(NS(=O)(=O)c3ccc(Cl)cc3)ccc2O1,15,-69,118*,104*,40,-12,-5
C[C@@H]1CCCCO[C@@H](CN(C)C(=O)Nc2cccc3ccccc23)[C@H](C)CN([C@H](C)CO)C(=O)c2cc(NC(=O)CCC(F)(F)F)ccc2O1,-4,-79,47,·,·,·,·
O=C(C[C@H]1C[C@H]2c3cc(NC(=O)NC4CCCC4)ccc3O[C@H]2[C@@H](CO)O1)NCc1ccncc1,4,17,-14,·,·,·,·
O=C(c1ccncc1)N1CC2(C1)[C@H](c1ccccc1)[C@H](CO)N2C(=O)c1ccncc1,-3,26,·,·,·,·,·
CCC(=O)N1[C@H](CO)[C@@H](c2ccc(-c3ccc(F)cc3)cc2)[C@@H]1CNC(C)=O,6,11,21,·,·,·,·
